Assay outcomes from PubChem.
Rows were chosen to be rich in hits. Some 28% of all compounds tested hit in one or more screens of this group.
PLK1 inh: PLK1 (human) kinase inhibition; P53350; recombinant PLK1 kinase, TR-FRET peptide phosphorylation; AID 619; 0.53% of 97,000 active; inhibition, % at 10 µM;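 active = inhibition of 50% or more in the single-concentration screen; inactive = inhibition below 50%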;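 also: 0% = DMSO max control and 100% = H-89 dihydrochloride min control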
CYP2C9 activ: CYP2C9 (human) activation. P11712. 1.4% of 96,000 active. AID 1024. recombinant CYP2C9, luciferin-H conversion, luminescence; active compounds read high; factor 1 = untreated enzyme, 0 = blocked. activation factor at 5 µM;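 active = activation factor of 2 or more for CYP2C9 at a 5 µM dose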;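 also: 0 = sulfaphenazole-blocked wells and 1 = vehicle-only wells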
PLK1 PBD inh: blocks phosphopeptide binding to human Plk1 polo box domain; Plk1 PBD phosphopeptide binding, fluorescence polarization; inhibition, %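 (tested at about 20 µM)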; 0.13% of 97,000 active; AID 693; in the data active = inhibition above about 34%, passing the limit was not always enough
CYP2C19 act: activators of human cytochrome P450 2C19 | P33261 | recombinant CYP2C19, luciferin-H EGE luminescence; active compounds read high; 0 = fully inhibited enzyme, 1 = untreated enzyme | activation factor at 5 µM | 96,000 tested, under 10 active | AID 1025;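 active = activation factor of at least 2 at 5 µM in the primary screen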;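 also: 0 = wells with 2.5 mM tranylcypromine and 1 = vehicle-only wells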
Target sequence (P33261 whole entry, looked up): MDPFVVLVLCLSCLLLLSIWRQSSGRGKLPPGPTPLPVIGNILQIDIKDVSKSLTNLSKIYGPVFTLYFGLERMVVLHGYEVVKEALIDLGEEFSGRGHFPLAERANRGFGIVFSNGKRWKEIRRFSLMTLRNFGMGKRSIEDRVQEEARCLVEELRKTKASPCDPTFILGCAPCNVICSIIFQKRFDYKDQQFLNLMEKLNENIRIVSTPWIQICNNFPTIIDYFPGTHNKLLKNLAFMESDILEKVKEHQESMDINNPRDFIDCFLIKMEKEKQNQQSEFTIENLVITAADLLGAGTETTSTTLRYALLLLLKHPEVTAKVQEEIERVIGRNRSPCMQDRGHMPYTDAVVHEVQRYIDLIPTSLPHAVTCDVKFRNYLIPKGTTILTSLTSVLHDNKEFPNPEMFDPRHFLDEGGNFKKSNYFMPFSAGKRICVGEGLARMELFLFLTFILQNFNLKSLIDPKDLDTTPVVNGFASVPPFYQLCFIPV
CYP2C19 inh: blocks human cytochrome P450 2C19; P33261; CYP2C19 Supersomes, luciferin-H EGE luminescence, 30 min; inhibition, % at 5 µM; 21% of 96,000 active; AID 778;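 active = CYP2C19 inhibition above a set limit at 5 µM in the primary screen, cut at about 50% in these data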;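 also: plate controls were negative control wells for no effect and 2.5 mM tranylcypromine positive control for full effect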
CYP2C9 inhib: inhibitors of human CYP2C9; P11712; CYP2C9 Supersomes, luciferin-H conversion, luminescence; inhibition, % at 5 µM; 20% of 96,000 active;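 active = blocking of liver enzyme CYP2C9 beyond about 50% at 5 µM, limit read from the data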
An asterisk follows results filed as active; · = no result given; ! = not confirmed by another sample.

SMILES	PLK1 inh	CYP2C9 activ	PLK1 PBD inh	CYP2C19 act	CYP2C19 inh	CYP2C9 inhib
O=C(c1ccc(S(=O)(=O)N2CCCCCC2)cc1)N1CCN(c2ccccn2)CC1	-13	0.3	9	0.9	8	69*
N#CC1=C(N)N=C(SCc2cccc3ccccc23)C(C(N)=O)C12CCCCC2 (configuration not stated)	-8	0.3	-3	0.3	72*	74*
COc1cc(CCC(=O)N2CCN(S(=O)(=O)c3ccc(C)c(C)c3)CC2)cc(OC)c1OC	-7	0.6	14	0.4	56*	45
COCCN(C(=O)CNC(=O)c1cccs1)C(C(=O)NC1CCCC1)c1cccs1 (configuration not stated)	·	0.5	·	0.4	56*	47
COc1ccc(OC)c(C2C(C#N)=C(N)Oc3cc(C)n(Cc4ccccn4)c(=O)c32)c1 (configuration not stated)	·	0.9	·	1.1	-6	8
CCOC(=O)c1cc2cc(OC)ccc2nc1C	-15	·	12	·	·	·
CCCC(=O)OC1CC(C)N(C(=O)c2ccccc2)c2ccc(C)cc21 (configuration not stated)	-4	·	-19	·	·	·
O=C(OCn1ncc(Cl)c(Cl)c1=O)c1ccccc1Cl	-11	1.2	-24	0.2	78*	-17
COc1ccc(N2CCN(S(=O)(=O)c3cccc(C(F)(F)F)c3)CC2)cc1	-9	0.8	-9	0.4	61*	16
COC(=O)c1ccccc1NC(=O)Cn1c(CCC(=O)O)ccc1-c1cccs1	-11	0.7	0	0.5	53*	33
O=C(CCCN1C(=O)c2ccccc2C1=O)NCCC1=CCCCC1	-1	0.4	1	0.8	19	62*
O=C(Cn1ncn2c(cc3ccccc32)c1=O)NCCC1=CCCCC1	1	0.6	28	0	99*	41
Cc1ccc(NC(=O)CCC(=O)O)cc1F	-13	1.2	-9	1.2	-24	-19
COc1cc2c(cc1OC)CN(CC(=O)Nc1ccc(C)cc1)CC2	-10	0.4	-4	0.4	65*	60*
CCOc1cccc(-c2nnc3sc(COc4ccc(C)cc4)nn23)c1	·	0.4	·	0.5	54*	64*
O=C(CSc1nc2ccccc2s1)Nn1cnnc1	-5	0	-24	0.2	76*	96*
Cc1c(C(=O)OCc2ccccc2)nnn1-c1nonc1N	11	0.6	7	0	99*	38
CC1CN(S(=O)(=O)c2cccc(-c3csc(-c4ccccc4)n3)c2)CC(C)O1 (configuration not stated)	-10	0.4	1	0.8	20	58*
Cc1ccc(SCCNC(=O)c2ccccc2C)cc1	0	0.1	-13	0.1	90*	89*
Cc1cc(NC(=O)CSc2nc3ccccc3c(=O)n2C2CCCC2)no1	-5	0.7	17	0.9	8	33
Clc1ccccc1Cn1nnc2c(N3CCCC3)ncnc21	-4	2.2*	1	0	99*	-122
CCC(=O)Nc1nonc1-c1nc2ccccc2n1CC(C)C	·	0.3	·	0.8	18	66*
N#Cc1c(-n2ccnc2)cccc1-n1ccnc1	-12	0.1	-22	0.2	81*	94*
CC(NC(=O)c1ccccc1)c1nc2ccccc2n1Cc1ccccc1F (configuration not stated)	-2	0.4	-1	0.5	48	60*
CCN1CCN(Cc2ccc(NC(=O)Nc3ccccc3Cl)cc2)CC1	·	0.9	·	1.1	-10	10
SMILES	PLK1 inh	CYP2C9 activ	PLK1 PBD inh	CYP2C19 act	CYP2C19 inh	CYP2C9 inhib
CSc1n[nH]c(-c2sccc2OCc2ccc(C)cc2)n1	-7	0.4	33	0.2	83*	58*
O=C(C1CCN(S(=O)(=O)c2ccccc2)CC1)N1CCOCC1	-6	0.9	-4	0.9	8	6
O=C(OC1CCN(c2ncc(C(F)(F)F)cc2Cl)CC1)c1ccc(Cl)cc1	-6	0.8	-9	1	-4	19
Cc1occc1-c1nc(-c2ccccn2)no1	-12	0.5	-1	0.2	76*	48
CC(C)NS(=O)(=O)c1ccc(CCC(=O)NCc2ccco2)cc1	·	0.8	·	0.7	30	20
COc1ccc(N2CCN(C(=O)c3ccc(-n4nc(C)cc4C)cc3)CC2)cc1	-5	0.7	26	0.7	33	33
Cc1ccccc1OCc1nc2ccc(S(=O)(=O)N3CCOCC3)cc2[nH]1	8	0.7	-34	1.1	-8	27
O=C(NCCCCc1ccccc1)c1ccc(Br)o1	-10	·	2	·	·	·
COCCn1c(Cc2ccccc2)nnc1SCC(=O)NC(C)(C)C	-2	1	-22	0.6	44	4
COCc1n[nH]c(=S)n1-c1cccc2ccccc12	-3	1.1	-10	1	-3	-7
Cc1cc(C)c(S(=O)(=O)N2CCN(C)CC2)c(C)c1	-8	2.2*	-3	0.9	7	-122
Cc1cccc(N2CCN(CC(=O)Nc3nccs3)CC2)c1C	-2	0.4	-14	0.2	82*	62*
COCCn1cnnc1SCC(=O)Nc1ccccc1C(=O)Nc1ccc2c(c1)OCO2	-13	0.1	3	0.4	58*	94*
COc1ccc(-c2cc(-c3cc(OC)ccc3O)[nH]n2)cc1	-1	0.6	1	0.9	13	38
N#Cc1c(N)oc(-c2cccs2)c1-c1cccs1	-2	0.8	-18	0.8	16	22
CS(=O)(=O)N(Cc1ccccc1)c1ccc(C(=O)N2CCc3ccccc3C2)cc1	-4	0.4	-18	0.5	46	63*
CCN=C(NCC)SC1CC(=O)N(c2cccc(OC)c2)C1=O (configuration not stated)	·	2.1*	·	0.2	79*	-110
CCNC(=O)C(C)Sc1ccc(Cl)cc1 (configuration not stated)	-8	1.2	-15	0.8	17	-20
Cc1cccc(N=C2NN=C(c3ccc4c(c3)OCCO4)CS2)c1	-12	0.6	-19	0.7	30	37
CCOC(=O)c1c(C)[nH]c(C(=O)COC(=O)CCC2CCCC2)c1C	-10	0.2	-20	0.5	47	82*
COC(=O)c1ccc(C2C(C(=O)Nc3ccccc3C)=C(C)Nc3ncnn32)cc1 (configuration not stated)	-6	1	17	0.9	13	4
Cn1cc(C(=O)NCN2CCCCC2)c2ccccc21	-12	1.1	1	1	3	-9
